# ± gives the standard deviation.
# Columns and labels:
# Settings in all cases: modulator concentration 10 µM
# [1] = tested on: RAW-Dual (murine macrophage reporter line); assay: NF-kB reporter (SEAP) activity fold change vs agonist alone; higher = enhanced NF-kB activity
# Summary of the method: (§1)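 In 384-well plates holding 50 000 RAW-Dual murine macrophage reporter cells per well, compound at 10 μM final was pre-incubated for 1 hour at 37 °C, after which a PRR agonist was added overnight. Supernatant SEAP read with QUANTI-Blue at 620 nm absorbance reported NF-κB, and Lucia luciferase read with QUANTI-Luc luminescence reported IRF. Fold change values come from dividing each reporter signal by the mean of agonist-only control wells on the same plate, averaged over replicate plates with propagated errors.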
# [2] = tested on: RAW-Dual (murine macrophage reporter line); assay: IRF reporter (Lucia luciferase) activity fold change vs agonist alone; higher = enhanced IRF activity
# Summary of the method: as §1
# [3] = tested on: RAW-Dual (murine macrophage reporter line); assay: viability score (confluency relative to resting cells, overnight) (fraction); higher = more viable, active = viable (0.7 or more)
# Summary of the method: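 Two confluency masks, generated with IncuCyte software over all imaged wells, were applied to IncuCyte images of RAW-Dual macrophages. The cells, in 384-well plates, had been exposed overnight to 10 μM final compound. The viability score is confluency as a fraction of resting cells, and a compound met the cutoff only with both masks above 70% of resting cells.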
# [4] = agonist: CpG ODN 1826 0.5 ug/mL
SMILES,"NF-kB reporter [1, 4]",NF-kB reporter ([1]; agonist: LPS 0.1 ug/mL),NF-kB reporter ([1]; agonist: MPLA […]),IRF reporter ([2]; agonist: 3'3'-cGAMP 10 ug/mL),IRF reporter ([2]; agonist: LPS 0.1 ug/mL),IRF reporter ([2]; agonist: MPLA […]),viability score [3]
CN1CCN(c2ccc(-c3cccc(NC(=O)c4ccc5ccccc5c4)c3)nn2)CC1,0.162 ± 0.0099,0.745 ± 0.15,0.301 ± 0.11,0.664 ± 0.041,1.88 ± 0.75,1.85 ± 0.26,0.171 (inactive)
Cn1c(=O)cc(N2CCC[C@@H](N)C2)n(Cc2ccccc2C#N)c1=O,1.19 ± 0.25,1.25 ± 0.28,2.23 ± 1.3,0.958 ± 0.031,1.3 ± 0.35,1.33 ± 0.26,0.99 (active)
CNC(=O)c1cc(Oc2ccc(NC(=O)Nc3ccc(Cl)c(C(F)(F)F)c3)cc2)ccn1.Cc1ccc(S(=O)(=O)O)cc1,0.448 ± 0.038,0.8 ± 0.048,0.791 ± 0.072,0.246 ± 0.019,0.575 ± 0.047,0.513 ± 0.069,1.01 (active)
COc1ccc(C(=O)OCCCN2C(=O)c3ccccc3C2=O)cc1,0.926 ± 0.15,0.986 ± 0.093,0.916 ± 0.071,0.967 ± 0.036,1.26 ± 0.13,1.41 ± 0.2,1 (active)
CCCCCc1ccc(-c2ccc(-c3noc(-c4ccc(CCCC)cc4)n3)cc2)cc1,0.969 ± 0.08,0.97 ± 0.07,0.914 ± 0.086,0.94 ± 0.067,1.32 ± 0.25,1.45 ± 0.31,1.01 (active)
O=C(CCN1C(=O)c2cccc([N+](=O)[O-])c2C1=O)Nc1ccc(F)cc1,1.01 ± 0.13,1.02 ± 0.069,1.02 ± 0.035,0.875 ± 0.082,0.958 ± 0.099,1.07 ± 0.23,1 (active)
COc1ccc(S(=O)(=O)NCc2ccnc(N3CCOCC3)n2)cc1Cl,1.02 ± 0.052,1.02 ± 0.08,0.919 ± 0.1,1.07 ± 0.06,1.07 ± 0.079,1.08 ± 0.4,1 (active)
Cc1nc(-c2ccc(S(=O)(=O)NC3CCc4nc(N(C)C)ncc4C3)cc2)co1 (stereo not drawn),0.877 ± 0.065,1.21 ± 0.1,1.05 ± 0.053,1.14 ± 0.074,1.21 ± 0.091,1.35 ± 0.27,0.919 (active)
CCCc1cc(=O)[nH]c(=S)[nH]1,1.37 ± 0.11,1.07 ± 0.05,1.3 ± 0.11,0.611 ± 0.028,1.03 ± 0.082,0.903 ± 0.076,1.02 (active)
Cc1ccc(-n2nc(C(C)(C)C)cc2NC(=O)Nc2ccc(OCCN3CCOCC3)c3ccccc23)cc1,0.68 ± 0.13,0.658 ± 0.052,0.784 ± 0.077,1.19 ± 0.058,0.741 ± 0.14,0.844 ± 0.1,1.02 (active)
Cc1ccc(-c2cc(-c3ccccc3)nc(N3CCOCC3)n2)cc1,0.811 ± 0.077,1.01 ± 0.075,1.1 ± 0.076,0.71 ± 0.065,1.05 ± 0.047,1.17 ± 0.082,0.998 (active)
COC(=O)C1=CN(CC2CCCO2)C=C(C(=O)OC)C1c1ccccc1Br (stereo not drawn),1.08 ± 0.23,0.956 ± 0.094,1.01 ± 0.11,0.956 ± 0.032,1.18 ± 0.21,1.05 ± 0.11,0.726 (active)
Cc1oncc1CNC(=O)c1ccc(C(C)(C)C)cc1,1.18 ± 0.089,1.1 ± 0.083,1.07 ± 0.049,0.779 ± 0.039,1.01 ± 0.05,1.02 ± 0.099,0.996 (active)
COc1c(-c2ccc3cc(NS(C)(=O)=O)ccc3c2)cc(-n2ccc(=O)[nH]c2=O)cc1C(C)(C)C,0.43 ± 0.1,1.02 ± 0.056,0.827 ± 0.093,0.774 ± 0.043,1.2 ± 0.29,1.2 ± 0.15,1.01 (active)

# — the supplement of paper PMC10646978
